Data from PubChem BioAssay (EPA / NIEHS).
Activity calls are given as the source filed them. How the source made its calls: active means hit-call score of the fitted dose curve at least 0.9, where 1 is the maximum; inactive means score below 0.9.

Columns and labels:
[1] = read-out: Cytochrome P450 (CYP1A1), CYP1A1 (gene 1543); test: LTEA_HepaRG_CYP1A1: Life Technologies and Expression Analysis (LTEA) Assay for Cytochrome P450 (CYP1A1) using HepaRG (AID 2283454); conditions: mRNA level, 48 h; actives raise or lower the signal
Summary of the method: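 HepaRG, 48 h post-plating switched to serum-free induction medium; 8-pt conc-response (top 100 uM, half-log, 0.5% DMSO), duplicates, 48 h. Lysis in RLT, TaqMan qRT-PCR for CYP1A1; gain or loss vs DMSO.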

[2] = read-out: CFLAR gene, CFLAR (gene 8837); test: LTEA_HepaRG_CFLAR: Life Technologies and Expression Analysis (LTEA) Assay for CFLAR gene using HepaRG (AID 2283455); conditions: mRNA level, 48 h; actives raise or lower the signal
Summary of the method: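 Differentiated HepaRG cells in serum-free induction medium were exposed 48 h in duplicate to eight half-log concentrations up to 100 uM in 0.5% DMSO; mRNA measured by TaqMan qRT-PCR, normalized to ACTB, GAPDH, POLR2A; bidirectional fitting versus DMSO.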

[3] = read-out: Forkhead box O1 (FOXO1), FOXO1 (gene 2308); test: LTEA_HepaRG_FOXO1: Life Technologies and Expression Analysis (LTEA) Assay for Forkhead box O1 (FOXO1) using HepaRG (AID 2283456); conditions: mRNA level, 48 h; actives raise or lower the signal
Summary of the method: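 Differentiated HepaRG cells, in serum-free induction medium with 0.5% DMSO, exposed 48 h in duplicate to 8-point half-log series from 100 uM. FOXO1 mRNA measured by TaqMan qRT-PCR, normalized to ACTB, GAPDH, POLR2A; bidirectional fit versus DMSO.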

[4] = read-out: growth arrest and DNA damage 45 (GADD45A), GADD45A (gene 1647); test: LTEA_HepaRG_GADD45A: Life Technologies and Expression Analysis (LTEA) Assay for growth arrest and DNA damage 45 (GADD45A) using HepaRG (AID 2283458); conditions: mRNA level, 48 h; actives raise or lower the signal
Summary of the method: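 Differentiated HepaRG cells were exposed in duplicate for 48 h in serum-free induction medium to 8-point half-log concentrations up to 100 uM in 0.5% DMSO. GADD45A mRNA was measured by TaqMan qRT-PCR, normalized to ACTB, GAPDH and POLR2A, with bidirectional fitting versus DMSO.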

[5] = read-out: Forkhead box O3 (FOXO3), FOXO3 (gene 2309); test: LTEA_HepaRG_FOXO3: Life Technologies and Expression Analysis (LTEA) Assay for Forkhead box O3 (FOXO3) using HepaRG (AID 2283459); conditions: mRNA level, 48 h; actives raise or lower the signal
Summary of the method: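 Differentiated human HepaRG cells, 48 h post-plating, exposed in duplicate for 48 h in serum-free induction medium; 8-point half-log series from 100 uM in 0.5% DMSO. FOXO3 mRNA by TaqMan qRT-PCR, normalized to ACTB/GAPDH/POLR2A; bidirectional fit versus DMSO.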

[6] = read-out: ABC Transporter (ABCB1), ABCB1 (gene 5243); test: LTEA_HepaRG_ABCB1: Life Technologies and Expression Analysis (LTEA) Assay for ABC Transporter (ABCB1) using HepaRG (AID 2283460); conditions: mRNA level, 48 h; actives raise or lower the signal
Summary of the method: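 HepaRG cells exposed in duplicate for 48 h in serum-free induction medium to eight half-log concentrations up to 100 uM in 0.5% DMSO. ABCB1 mRNA quantified by qRT-PCR, normalised to ACTB, GAPDH and POLR2A; fitted bidirectionally versus DMSO.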

[7] = read-out: growth arrest and DNA damage 45 (GADD45B), GADD45B (gene 4616); test: LTEA_HepaRG_GADD45B: Life Technologies and Expression Analysis (LTEA) Assay for growth arrest and DNA damage 45 (GADD45B) using HepaRG (AID 2283461); conditions: mRNA level, 48 h; actives raise or lower the signal
Summary of the method: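 HepaRG, ~100,000 cells/well, 48 h plating; serum-free induction medium; cpd 100 uM top, half-log x8, 0.5% DMSO, duplicate, 48 h; lysis in RLT, RNA isolation, qRT-PCR; norm ACTB/GAPDH/POLR2A; bidirectional fit vs DMSO.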

[8] = read-out: ABC Transporter (ABCC3), ABCC3 (gene 8714); test: LTEA_HepaRG_ABCC3: Life Technologies and Expression Analysis (LTEA) Assay for ABC Transporter (ABCC3) using HepaRG (AID 2283462); conditions: mRNA level, 48 h; actives raise or lower the signal
Summary of the method: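 Human HepaRG, 48 h dosing, 8-pt half-log series from 100 uM, 0.5% DMSO vehicle, duplicates. ABCC3 mRNA by TaqMan qRT-PCR, housekeeping-normalized; bidirectional curve fit vs DMSO.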

[9] = read-out: ABC Transporter (ABCB11), ABCB11 (gene 8647); test: LTEA_HepaRG_ABCB11: Life Technologies and Expression Analysis (LTEA) Assay for ABC Transporter (ABCB11) using HepaRG (AID 2283463); conditions: mRNA level, 48 h; actives raise or lower the signal
Summary of the method: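 Differentiated human HepaRG cells in serum-free induction medium, dosed in duplicate for 48 h. Eight-point half-log series from 100 uM in 0.5% DMSO; ABCB11 mRNA by qRT-PCR, normalized to ACTB, GAPDH, POLR2A, fitted bidirectionally versus DMSO.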

[10] = CEETOX_H295R_TESTO: CeeTox H295R High-throughput Steroidogenesis Assay for Testosterone (TESTO) (AID 2283457); conditions: actives raise or lower the signal
Method: CEETOX_H295R is a cell-based, multiplexed-readout assay that uses H295R, a human adrenal gland cell line, with measurements taken at 48 hours after chemical dosing in a 96-well plate.CEETOX_H295R_TESTO is one of 23 assay component(s) measured or calculated from the CEETOX_H295R assay. It is designed to make measurements of hormone induction, a form of inducible reporter, as detected with […] by HPLC-MS-MS technology.Data from the assay component CEETOX_H295R_TESTO was analyzed into 1 assay endpoint. This assay endpoint, CEETOX_H295R_TESTO, was analyzed with bidirectional fitting relative to DMSO as the negative control and baseline of activity. Using a type of inducible reporter, gain or loss-of-signal activity using HPLC-MS-MS was used to understand synthesis of Testosterone in H295R cell line at 48hr of chemical exposure. To generalize the intended target to other relatable targets, this assay endpoint is annotated to the steroid hormone intended target family, where the subfamily is androgens.
Cell culture and media preparation procedures were conducted in accordance with OECD Test No. 456 guidelines, with minor modifications. H295R cells (ATCC CRL-2128) were expanded for 5 passages and frozen in batches in liquid nitrogen. Prior to the steroidogenesis assay, H295R cells were thawed and passed at least 4 times. The maximum passage was 10. Cells were maintained in a 1:1 mixture of DMEM/F12 supplemented with 5ml/L ITS+ Premix (BD Bioscience) and 12.5 ml/L Nu-Serum (BD Bioscience). After seeding cells into 96-well plates at 50-60% confluency, cells were allowed to adhere overnight. […] Test chemicals were incubated for 48 hours, then the medium was removed and split into 2 vials containing approximately 75uL each, and stored at -80 C prior to hormone analysis. For steroid quantification, media samples were shipped to OpAns, LLC (Durham, NC) on dry ice, and samples were thawed to room temperature prior to liquid-liquid extraction. Steroid hormones were extracted from media samples using methyl tertbutyl ether (MTBE). An extra derivatization with dansyl chloride was included for estrogen (estrone and estradiol) detection only. Steroid hormones were separated by HPLC, eluted using a reverse phase C18 gradient with electrospray positive ionization, followed by quantification by tandem mass spectrometry (MS/MS). Data were acquired on a MassHunter Workstation Acquisition version B03.01 (Agilent Technologies, Inc.) and processed using MassHunter Quantitative Analysis for QQQ. Accuracy was determined for each hormone analyte from 3 standards to determine upper and lower limits of quantification (ULOQ and LLOQ, respectively) using a 7-point standard curve. Precision and accuracy of the extraction and quantification methods were calculated as the percent relative standard deviation (%RSD) of the spiked standards and percent spiked standard recovered, respectively. […] Test medium was removed following chemical exposure, and cell viability was evaluated in the same wells by MTT. […] Absorbance was read at 570 and 650nm using a Packard Fusion microplate reader. Background correction of absorbance units was used to determine percent change relative to controls. […] When a test chemical reduced cell viability to 20% - 70%, the test chemical was diluted 10-fold and re-evaluated, but if cell viability was <20%, then the test chemical was diluted 100-fold and re-evaluated. […]

Measured: AC50

CCCCCCCC/C=C\CCCCCCCC(=O)OC[C@@H](O)[C@H]1OC[C@H](O)[C@H]1O
not listed: [10]
inactive: all other assays above

CCn1nc(C)c2c1C(=O)NCC(c1ccc(O)cc1)=N2
active: [1] 40 µM
not listed: [10]
inactive: all other assays above

CC(C)C(=O)Nc1ccc([N+](=O)[O-])c(C(F)(F)F)c1
active: [1] 11.3 µM | [2] 50 µM | [3] 50 µM | [4] 67.9 µM | [9] 25.3 µM
inactive: [5] | [6] | [7] | [8]

Cn1c(=O)c2[nH]cnc2n(C)c1=O
not listed: [10]
inactive: all other assays above

OC(Cn1cncn1)(Cn1cncn1)c1ccc(F)cc1F
not listed: [10]
inactive: all other assays above

CCCCCCCCN(C)C
not listed: [10]
inactive: all other assays above

c1ccc(C(O[C@@H]2CCCN(CCc3ccc4c(c3)OCO4)C2)c2ccccc2)cc1
active: [1] 13.2 µM | [4] 89.2 µM | [5] 10.2 µM | [6] 83.9 µM | [7] 81.1 µM | [8] 30.1 µM | [9] 76.8 µM
inactive: [2] | [3]

CCCCOC(=O)c1ccccc1
not listed: [10]
inactive: all other assays above

CCN(CC)C(=S)SSC(=S)N(CC)CC
active: [1] 51 µM
not listed: [8]
inactive: all other assays above
